Screening data deposited in PubChem BioAssay by several laboratories.
In the library only some 1.6% were active in any assay of this set; here they are far more common.
MOR-DOR inv ag = mu-delta opioid heterodimer inverse agonism. P35372+P41143. cell-based MOR-DOR heterodimer luminescence. inhibition, % at 9.3 µM. 0.21% of 340,000 active; in the data active means inhibition above about 22%, passing the limit was not always enough;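 further: 0% = cells with DMSO and 100% = wells without cells with DMSO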
Target sequence (P35372 whole entry, looked up): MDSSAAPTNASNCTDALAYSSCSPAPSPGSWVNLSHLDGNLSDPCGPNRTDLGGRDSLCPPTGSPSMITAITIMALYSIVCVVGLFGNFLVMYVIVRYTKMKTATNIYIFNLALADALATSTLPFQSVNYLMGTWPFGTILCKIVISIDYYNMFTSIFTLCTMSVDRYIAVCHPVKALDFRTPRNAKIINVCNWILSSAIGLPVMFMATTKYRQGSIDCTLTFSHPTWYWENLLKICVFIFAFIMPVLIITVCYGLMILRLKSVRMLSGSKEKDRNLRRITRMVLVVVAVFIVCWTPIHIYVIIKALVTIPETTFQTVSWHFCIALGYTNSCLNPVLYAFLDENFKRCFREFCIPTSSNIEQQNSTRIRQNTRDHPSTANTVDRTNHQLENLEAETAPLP
Target sequence (P41143 whole entry, looked up): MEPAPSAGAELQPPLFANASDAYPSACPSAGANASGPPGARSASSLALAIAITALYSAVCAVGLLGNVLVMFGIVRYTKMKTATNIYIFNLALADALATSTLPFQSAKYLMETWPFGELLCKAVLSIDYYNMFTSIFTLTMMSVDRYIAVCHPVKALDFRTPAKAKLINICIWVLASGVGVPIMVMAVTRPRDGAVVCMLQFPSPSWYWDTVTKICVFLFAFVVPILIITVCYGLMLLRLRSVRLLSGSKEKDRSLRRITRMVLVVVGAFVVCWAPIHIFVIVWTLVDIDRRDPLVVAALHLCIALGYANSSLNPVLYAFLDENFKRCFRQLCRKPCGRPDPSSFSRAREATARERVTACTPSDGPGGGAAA
HTR5A inv ag = inverse agonist of human HTR5A in OPRM1-OPRD1 counter-screen; P47898; HTR5A cell line, luminescence, inverse agonism; inhibition, % at 9.3 µM; 0.083% of 340,000 active; in the data active means inhibition mostly above about 23%, no sharp cut-off; inactive means mostly below about 18%;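 further: 0% = cells with DMSO and 100% = no-cell wells with DMSO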
HTR5A ag = activates human HTR5A in OPRM1-OPRD1 agonist counter-screen. 0.61% of 340,000 active. HTR5A agonist assay, luminescence, cell-based. activation, % at 9.3 µM; in the data active means activation mostly above about 9.5%, no sharp cut-off; inactive means mostly below about 7.6%;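 further: 0% = cells with vehicle only and 100% = reference agonist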
PolyA inhibitor = blocks polyadenylation in yeast reporter cells. S. cerevisiae SKY197-pL101 polyadenylation reporter, beta-gal luminescence; efflux-impaired pdr1/pdr3 knockout yeast; score 100 = 6 SD above DMSO. activity score, % at 12 µM. 0.02% of 300,000 active. AID 1875;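 active means lowest replicate activity score at least 50, where 100 means six control SD above control mean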;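 further: yeast exposed to compound for 9 h at 30 °C; higher score means more reporter readthrough which indicates perturbed polyadenylation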
NALP1 inh = NALP1 inhibition | S. cerevisiae NALP1/ASC/caspase-1 growth, X-gal OD620, 72 h | inhibition, % at 10 µM | 0.61% of 280,000 active | AID 2071; in the data active means inhibition mostly above about 24%, no sharp cut-off; inactive means mostly below about 32%
MOR-DOR ag = agonists of human mu-delta opioid receptor heterodimerization. P35372+P41143. cells, OPRM1-OPRD1 heterodimerization, luminescence. activation, % at 9.3 µM. 0.3% of 340,000 active. AID 504326; in the data active means activation above about 18%;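 further: 0% = vehicle-treated cells and 100% = reference agonist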
The depositor's hits bear a star; . = no result given.

SMILES	MOR-DOR inv ag	HTR5A inv ag	HTR5A ag	PolyA inhibitor	NALP1 inh	MOR-DOR ag
CCN1CCN(CCC(=O)Nc2cc(OC)cc(OC)c2)CC1	12	-34	9.2*	0	-2	-3
Cc1cccn2c(=O)c3cc(S(=O)(=O)c4ccccc4)c(=N)n(Cc4ccco4)c3nc12	-11	-30	12*	4	-64	2
CCOc1ccc(NC(=O)c2ccc3c(c2)OCCO3)cc1S(=O)(=O)N(CC)CC	8	4	-1	.	.	-2
COC(=O)c1ccccc1OCCOCCOc1cccc2cccnc12	9	-42	11*	8	24	-2
CCCOc1ccc(C(=O)NC(=S)NNC(=O)c2c(-c3ccccc3)noc2C)cc1	46*	44*	-12	9	15	-9
CCOC(=O)c1sc(N/N=C/c2cccc(C)c2)nc1C	-18	-2	-1	-7	0	3
COc1ccc(-n2c(=O)/c(=C\c3cccs3)s/c2=C(/C#N)C(=O)N2CCN(C)CC2)cc1	5	-16	6	-5	22	-1
CCCCC(=O)Nc1nnn(CCC)n1	2	-16	7	4	-6	0
O=C(N/N=C/c1ccccc1)c1cc(=O)[nH]c2ccccc12	14	5	-4	-4	28	-3
CSCCC(=O)N1CCC(CCC(=O)NC2CC2)CC1	0	10	0	8	-5	0
Cc1c(Cl)cn2c(=O)cc(CN(C)Cc3nc4ccccc4c(=O)[nH]3)nc2c1Cl	.	.	.	9	-10	.
O=c1cc2oc3cc(O)c(O)cc3c(-c3ccccc3[N+](=O)[O-])c-2cc1O	50*	44*	-11	7	27	-9
COc1ccc(C(=O)Nc2ccccc2C(=O)NC(C)C)cc1OC	6	-45	0	-20	36*	-1
CC1(C)COCN1C(=O)c1ccc(C#N)cc1	19	-20	5	-1	4	-4
O=C(NCCc1ccc(F)cc1)c1cccc(NC(=O)c2ccccc2)c1	10	-9	2	-9	2	-2
CC(=O)NC(=S)NNC(=O)CCc1ccccc1	24	7	-3	-6	6	-5
N#CC(c1ccc(Cl)cc1)(c1ncc(C(F)(F)F)cc1Cl)N1CCOCC1 (stereo unspecified)	-21	-15	-1	11	19	4
CCn1c(SCC(=O)Nc2ccc3c(c2)oc2ccccc23)nnc1-c1ccc(N)cc1	-80	-21	11*	15	22	14
CCOC(=O)c1ccc(S(=O)(=O)N2CCN(c3ccccn3)CC2)cc1	-12	12	-8	-12	11	2
COc1ccccc1OCCNC(=O)C(CCSC)NS(=O)(=O)c1ccccc1F (stereo unspecified)	-17	2	-1	11	.	3
O=C(NCCC1=CCCCC1)c1ccc2c(c1)N(Cc1ccccc1)C(=O)CS2	-18	-9	1	-11	38*	3
O=c1c2c(n3cnnc3n1-c1ccccc1)-c1ccccc1CC21CCCC1	18	-7	13*	4	14	-4
C[C@H](CO)N1C[C@H](C)[C@@H](CN(C)S(=O)(=O)c2ccc(F)cc2)Oc2ccc(NC(=O)c3ccncc3)cc2C1=O	14	4	9.5*	.	.	-2
N#Cc1cn(Cc2ccccc2)c2ccccc12	7	33	3	-17	27*	-1
CC1CCc2c(sc3nc(C(C)(C)C)nc(N4CCN(C(=O)CCl)CC4)c23)C1 (stereo unspecified)	-354	-171	46*	5	-20	72*
SMILES	MOR-DOR inv ag	HTR5A inv ag	HTR5A ag	PolyA inhibitor	NALP1 inh	MOR-DOR ag
CCOC(=O)/C(=C/c1ccc(OC(F)F)cc1)C1=Nn2c(nnc2-c2ccc(Cl)cc2)SC1	-27	-34	8.4*	.	.	5
Cc1cc(C)c2c(c1)/C(=N/NS(=O)(=O)c1ccc(Br)cc1)CCC2	-7	-36	10	9	38*	1
COc1cc(-c2nnc(SCc3cc(=O)oc4cc(O)c(O)cc34)o2)cc(OC)c1OC	-5	7	-3	5	45*	1
Nc1ccc2ncccc2c1N	3	8	4	.	15	-1
COc1ccc([N+](=O)[O-])cc1NC(=O)C(C)OC(=O)CC1CCCC1 (stereo unspecified)	-6	-20	7	.	.	1
c1ccc(N2CCN(c3cnc4ccccc4n3)CC2)cc1	-7	-18	7	-6	39*	1
Cc1ccc(S(=O)(=O)CCC(=O)N2CCN(c3ccccc3F)CC2)cc1	7	23	0	-5	2	-1
CNC(=S)NNC(=O)CCn1nc(C)c(Br)c1C	15	4	0	4	2	-3
COc1cccc(OC)c1C(=O)OCCCOC(=O)c1c(OC)cccc1OC	14	-32	-2	5	28*	-3
O=C1c2ccccc2NC(c2ccccc2Cl)N1N=C1CCCCCC1 (stereo unspecified)	12	1	0	-7	14	-2
O=C(Nc1ccc2c(c1)CCC2)c1ccc(Cl)nc1	-11	-4	2	-10	15	2
O=C(Nc1nnc(-c2cccs2)o1)c1cccc(Oc2ccccc2)c1	-6	2	-1	.	38*	1
COc1ccc(NC(=O)c2[nH]c(C)c(C(C)=O)c2C)cc1S(=O)(=O)Nc1ccc(Br)cc1	9	-2	13*	-18	-1	-2
CC(=O)Oc1ccc(/C(C)=N/N2CCN(Cc3ccc(C)cc3)CC2)cc1	7	-36	9.8*	-6	13	-1
O=C(O)c1ccc(CNS(=O)(=O)c2ccc3ccccc3c2)cc1	4	-26	9.9*	-2	16	0
CC1=C(C)CC(C(=O)NC2CCN(C(C)C)CC2)C(C(=O)O)C1 (stereo unspecified)	9	-20	8	1	32	-2
CNC[C@@H](Cc1ccccc1)NC[C@@H](CC1CCCCC1)NCCCc1ccccc1	-126	-50	20*	7	-3	23*
CSC(=NCCCN1CCOCC1)NS(=O)(=O)c1cccs1	17	3	-1	16	32*	-3
CCCC(C)NNC(=O)c1cc2ccccc2[nH]1 (stereo unspecified)	-7	-3	-3	-7	-3	1
CC1(C)CC(=O)C2=C(C1)C(c1cn(-c3ccccc3)nc1-c1ccccc1)C(C#N)=C(N)O2 (stereo unspecified)	2	-3	1	-1	43*	0
COC(=O)CN1CC(=O)N(c2ccccc2)C1=S	1	-3	1	2	20	0
